Shown are actives, neighbours in structure and some others; about 5.3% of the full set was active somewhere.
12-hLO inh – qHTS Assay for Inhibitors of 12-hLO (12-human lipoxygenase); Polyunsaturated fatty acid lipoxygenase ALOX12 (Homo sapiens), P18054; purified 12-hLO, xylenol orange hydroperoxide absorbance; Potency, µM (titrated, usually from 57.1 µM), hits mostly inhibitors; hit rate 0.12% among 150,000; further: nearly all actives have a fitted effect of over 55% in size
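Lipoxygenase turnover measured by absorbance at 573 and 405 nm after Fe-XO development. Human 12hLO 150 nM, arachidonate 40 uM, pH 7.0 Hepes buffer with detergent; 15 min compound preincubation, 30 min reaction.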
PNC assembly inh – High Content Assay for Compounds that inhibit the Assembly of the Perinucleolar Compartment | hit rate 3.1% among 140,000 | AID 2417, 2010 | PC3M PTB-GFP, PNC prevalence imaging, 16 h; active compounds read low | activity change (PNC), negative = inhibition, % at 10 µM;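 active means readout at or below -70, meaning at least 70% loss of cells showing the perinucleolar compartment, a nuclear body marking cancer cells; inconclusive means readout between -30 and a set limit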
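PC3M cells stably expressing PTB-GFP, 750–1000 cells/well, treated 16 h at 37 °C with compound (23 nl of library stock), in duplicate. After paraformaldehyde fixation and Hoechst stain, imaged at 20x; PNC prevalence scored by image analysis.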
IMPase cell inh – qHTS Assay for Identifying the Cell-Membrane Permeable IMPase Inhibitors; CHO-M1 cells, IP1 accumulation, HTRF TR-FRET ratio; inhibition (IP1 accumulation), % at 46.1 µM; 120,000 tested, under 10 active; Inositol monophosphatase 1 (Rattus norvegicus), P97697; active means well fitted curve in the direction sought with a large enough effect in the signal ratio, not every such curve was filed as active; inconclusive means small, poorly fitted or top-dose-only effect, or a change in a side signal; inactive means no such curve, though single readings can be large or run the other way; the % refers to the signal ratio;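 further: cells stimulated with carbachol in lithium chloride buffer; higher means more IMPase inhibition seen as more IP1 and lower FRET ratio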
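In this qHTS, compounds (final up to 46 uM) act on CHO-M1 cells that are then activated through the M1 receptor with carbachol, in pH 7.4 buffer containing 50 mM LiCl, for 30 min. IP1 accumulation is quantified by the IP-One immunoassay.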
HPGD block – qHTS Assay for Inhibitors of HPGD (15-Hydroxyprostaglandin Dehydrogenase); 15-hydroxyprostaglandin dehydrogenase [NAD(+)] (Homo sapiens), P15428; purified HPGD, NADH fluorescence kinetic, PGE2 substrate; Potency, µM, usual class: inhibitors; hit rate 4.3% among 150,000; AID 894, 2007; active means well fitted inhibition curve with a large enough effect, not every such curve was filed as active; inconclusive means small, poorly fitted or top-dose-only effect, or another doubt; inactive means no such curve, though single readings can be large or run the other way
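NADH formation kinetics: reaction with 30 uM PGE2 and 1 mM NAD+ (final), 20 nM enzyme, Tris-HCl pH 8 with Tween 20, after 15 min compound preincubation at room temperature. Fluorescence change, last versus first of five reads.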
ALOX15B inhib – qHTS Assay for Inhibitors of 15-hLO-2 (15-human lipoxygenase 2). Polyunsaturated fatty acid lipoxygenase ALOX15B (Homo sapiens), O15296. purified 15hLO-2, xylenol orange hydroperoxide absorbance. Potency, µM (series often up to 57.1 µM), most hits filed as inhibitors. hit rate 0.56% among 110,000; further: nearly all actives have a fitted effect of over 60% in size
Target sequence (O15296 whole entry, looked up): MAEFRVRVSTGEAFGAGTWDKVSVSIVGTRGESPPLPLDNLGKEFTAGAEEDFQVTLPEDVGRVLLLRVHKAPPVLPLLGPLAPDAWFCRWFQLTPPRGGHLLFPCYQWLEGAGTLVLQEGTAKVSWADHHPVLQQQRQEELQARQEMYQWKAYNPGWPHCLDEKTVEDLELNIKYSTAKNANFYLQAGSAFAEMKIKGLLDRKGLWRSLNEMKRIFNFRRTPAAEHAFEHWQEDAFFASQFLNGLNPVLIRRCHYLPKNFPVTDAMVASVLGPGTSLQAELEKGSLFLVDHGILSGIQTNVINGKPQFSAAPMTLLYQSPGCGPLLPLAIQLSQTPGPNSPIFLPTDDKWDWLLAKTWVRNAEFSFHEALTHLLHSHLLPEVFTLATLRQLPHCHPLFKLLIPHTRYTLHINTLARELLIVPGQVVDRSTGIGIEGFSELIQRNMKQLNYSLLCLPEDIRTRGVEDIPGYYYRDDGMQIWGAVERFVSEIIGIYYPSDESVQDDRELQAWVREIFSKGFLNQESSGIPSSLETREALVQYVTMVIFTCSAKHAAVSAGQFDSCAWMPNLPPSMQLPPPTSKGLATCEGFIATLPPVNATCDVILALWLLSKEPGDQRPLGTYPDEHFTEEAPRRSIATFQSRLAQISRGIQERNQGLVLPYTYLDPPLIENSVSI
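Read-out: hydroperoxide product oxidises ferrous iron, measured as xylenol orange complex via the 573-to-405 nm absorbance ratio after 30 min. Reaction: 50 nM enzyme, 15 min compound preincubation, 45 uM arachidonic acid, 90 min RT, Hepes pH 7.5 with Triton X-100.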
IMPase Li inh – qHTS Assay for Identifying the Cell-Membrane Permeable IMPase Inhibitors: Potentiation with Lithium | hit rate 0.35% among 210,000 | AID 1457, 2008 | CHO-M1 cells, IP1 TR-FRET (IP-One), carbachol + lithium | Potency, µM (doses to about 59.4 µM), actives largely listed as inhibitors;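 further: IP1 builds up when IMPase is blocked and the TR-FRET signal falls; nearly all actives have a fitted effect of over 50% in size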
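Test compounds were applied to CHO-M1 cells previously cultured for 16–30 h at 2000 per well. A small lithium amount accompanied them; after 30 min at 37C, IP1 was quantified by TR-FRET.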
Of the large screens only hits and unclear results are named; the others gave an inactive call. Unless noted, the call rests on the fitted dose curve; in most records, active means well fitted curve in the direction sought with a large enough effect; inconclusive means small, poorly fitted or top-dose-only effect, or another doubt; inactive means no such curve, though single readings can be large; an effect the other way counts as inactive or inconclusive.

COc1cc(NC(=O)C(=O)NCCN2CCNCC2)c(OC)cc1Cl	none (no result: 12-hLO inh, PNC assembly inh, IMPase cell inh, HPGD block, ALOX15B inhib)
COc1ccc(O)c(C(=O)c2coc(=N)c(C(=O)Nc3ccc(SC(F)F)cc3)c2)c1	none (no result: 12-hLO inh, PNC assembly inh, IMPase cell inh, HPGD block, ALOX15B inhib)
CS(=O)(=O)c1ccc(N2CCOCC2)c(S(C)(=O)=O)c1	PNC assembly inh -107
COc1ccc(C(=O)N2CCC(C(=O)Nc3ccccc3OC)CC2)cc1	PNC assembly inh -85
COc1ccc(C2C(C(=O)N3CCN(c4ccccc4)CC3)c3ccccc3C(=O)N2C)cc1OC (configuration not stated)	none
N#CCCn1c(=O)c(-c2ccccc2)nc2cnc(Oc3ccccc3)nc21	HPGD block inconclusive (no result: PNC assembly inh, IMPase cell inh)
O=C(O)c1ccc(Cl)c(Cl)c1	none (no result: PNC assembly inh, IMPase cell inh)
Cc1c(C(=O)OC(C)C)sc(NC(=O)C2c3ccccc3Oc3ccccc32)c1C(=O)OC(C)C	none (no result: 12-hLO inh, PNC assembly inh, HPGD block, ALOX15B inhib, IMPase Li inh)
Cc1cccc(OCCNc2nc3c(c(=O)n(C)c(=O)n3C)n2C)c1	PNC assembly inh -97
O=C(CCCc1ccc(-c2ccccc2F)cc1)Nc1ccc(O)cc1	none (no result: PNC assembly inh, IMPase cell inh)
Cc1occc1C(=O)NC(C)CCc1ccccc1 (configuration not stated)	none
CCN(CC)S(=O)(=O)c1ccc(O)c(NS(=O)(=O)c2ccccc2F)c1	HPGD block 25µM (no result: IMPase cell inh, ALOX15B inhib)
Cc1cccc(CNc2ncncc2-c2cccc(C#N)c2)c1	none (no result: PNC assembly inh, IMPase cell inh)
O=C(CCn1c(=O)[nH]c2ccsc2c1=O)NCCc1ccc(Cl)cc1	none
COc1cccc(OC)c1OCCCOc1ccc([N+](=O)[O-])cc1Cl	HPGD block 16µM (no result: IMPase cell inh, ALOX15B inhib)
Cc1cc(C)c(C#N)c(SCC(=O)C(C)(C)C)n1	HPGD block 31.6µM
O=C(CCn1cccc1)NCc1ccc(Cl)cc1	HPGD block inconclusive
COC(=O)C1=C(N)Oc2cc(C)n(Cc3cccnc3)c(=O)c2C1c1ccccc1OC (configuration not stated)	PNC assembly inh -86, IMPase cell inh inconclusive
Cc1ccc(NC(=O)C(=O)NNC(=O)c2cccs2)cc1	none (no result: 12-hLO inh, PNC assembly inh, IMPase cell inh, HPGD block, ALOX15B inhib)
COc1ccc(C(CC(=O)Nc2ccccc2OC)n2cccc2)cc1 (configuration not stated)	HPGD block 25µM (no result: IMPase cell inh, ALOX15B inhib)
Fc1ccc(F)c(C2=NNC(=Nc3ccccc3F)SC2)c1	PNC assembly inh inconclusive, HPGD block 15.8µM (no result: IMPase cell inh, ALOX15B inhib)
c1ccc(N2CCN(c3cnc4ccccc4n3)CC2)cc1	HPGD block 22µM
CC(=O)c1ccc(NC(=S)NNC(=O)c2ccncc2)cc1	IMPase cell inh inconclusive (no result: ALOX15B inhib)
CN1CCN(C(=O)c2cc3nc(-c4ccc(F)cc4)cc(C(F)(F)F)n3n2)CC1	HPGD block 11µM
Cc1nc(N(C)C)c2sc(=S)n(C)c2n1	PNC assembly inh inconclusive, IMPase cell inh inconclusive
CN(C)Cc1nsc(N(C)C)n1	none (no result: PNC assembly inh, IMPase cell inh)
COc1ccccc1/C=C1\S/C(=N/NC(=O)c2cccc(Br)c2)NC1=O	PNC assembly inh inconclusive, HPGD block 11.2µM
COc1ccc(C)cc1-n1nnnc1SCC(=O)NC(=O)NCc1ccco1	PNC assembly inh -81
Cc1ccc(S(=O)(=O)NNC(=S)Nc2ccccc2)cc1	HPGD block 11µM, ALOX15B inhib inconclusive
O=C(CN1C(=O)CCC1=O)Nc1nc(-c2ccc(Oc3ccccc3)cc2)cs1	HPGD block 18µM (no result: ALOX15B inhib)
CCOc1ccccc1OCCCOc1ccc([N+](=O)[O-])cc1Cl	none
Cn1sc(NC(=O)c2ccccc2Cl)nc1=O	PNC assembly inh inconclusive, HPGD block 14µM
Cn1c(Cc2cccs2)nnc1SCc1nc2ccccc2[nH]1	none
CC(CCc1ccccc1)NC(=O)c1ccc(NC(=O)c2ccccc2)cc1 (configuration not stated)	none (no result: HPGD block, ALOX15B inhib, IMPase Li inh)
CC(C)(C)C(=O)Nc1ccc(Sc2ccc([N+](=O)[O-])cc2)cc1	HPGD block 8.9µM (no result: IMPase cell inh, ALOX15B inhib)
CC1=CC(C)(C)N(S(=O)(=O)c2ccc(C)cc2)c2ccc(C)cc21	PNC assembly inh -90
O=C(CSCc1ccco1)Nc1cc(C(F)(F)F)ccc1N1CCOCC1	HPGD block 28µM, ALOX15B inhib inconclusive
O=C(O)C1OC(Oc2cc3oc(-c4ccccc4)cc(=O)c3c(O)c2O)C(O)C(O)C1O (configuration not stated)	PNC assembly inh inconclusive, HPGD block 4.5µM, IMPase Li inh inconclusive (no result: IMPase cell inh, ALOX15B inhib)
COCCN1CN(S(=O)(=O)c2ccc(Cl)cc2)c2nc3ccccc3nc21	PNC assembly inh inconclusive
Cc1ccc(C(=O)NCCc2ccc(S(N)(=O)=O)cc2)cc1[N+](=O)[O-]	none (no result: 12-hLO inh, PNC assembly inh, IMPase cell inh, HPGD block, ALOX15B inhib)
COc1ccc(-c2nnc(SCc3ccccc3F)o2)cc1	none
Nc1c(-c2ccccc2)c(CSc2nc3ccccc3[nH]2)nn1-c1ccc(C(=O)O)cc1	PNC assembly inh inconclusive (no result: HPGD block, ALOX15B inhib, IMPase Li inh)
O=C(Nc1cc(C(F)(F)F)ccc1N1CCCC1)c1cccnc1	PNC assembly inh -89
CCC12CN3CC(CC)(CN(C1)C3c1ccc([N+](=O)[O-])o1)C2=O (configuration not stated)	none (no result: 12-hLO inh, PNC assembly inh, IMPase cell inh, HPGD block, ALOX15B inhib)
Cc1c(C#N)c(NC(=O)CCl)n(Cc2cccs2)c1C	none (no result: 12-hLO inh, PNC assembly inh, IMPase cell inh, HPGD block, ALOX15B inhib)
CCn1c(C)nc2cc(C(=O)NNC(=O)CCC3CCCC3)ccc21	none (no result: ALOX15B inhib)
COc1ccc(C2SCCN2C(=S)Nc2ccc(Cl)cc2)cc1 (configuration not stated)	HPGD block inconclusive (no result: ALOX15B inhib)
CC(=O)N(Cc1ccccc1)c1ccc(C(=O)O)cc1	PNC assembly inh -85

From PubChem
